RORg inh: blocks mouse ROR gamma transcriptional activity; Drosophila S2 Gal4-RORgamma UAS-luciferase reporter, 20 h; Potency, µM (doses to about 53.6 µM), without a hit: at the top dose activity change, negative = inhibition, hits mostly inhibitors; 310,000 compounds, 5.4% hits; AID 2551; further: potency means the concentration at half of the fitted maximal effect; on the % scale 0 is the no-effect control and ±100 the full control effect; nearly all actives have a fitted effect of over 60% in size
Target sequence (P51450 whole entry, looked up, the tested form may be a part): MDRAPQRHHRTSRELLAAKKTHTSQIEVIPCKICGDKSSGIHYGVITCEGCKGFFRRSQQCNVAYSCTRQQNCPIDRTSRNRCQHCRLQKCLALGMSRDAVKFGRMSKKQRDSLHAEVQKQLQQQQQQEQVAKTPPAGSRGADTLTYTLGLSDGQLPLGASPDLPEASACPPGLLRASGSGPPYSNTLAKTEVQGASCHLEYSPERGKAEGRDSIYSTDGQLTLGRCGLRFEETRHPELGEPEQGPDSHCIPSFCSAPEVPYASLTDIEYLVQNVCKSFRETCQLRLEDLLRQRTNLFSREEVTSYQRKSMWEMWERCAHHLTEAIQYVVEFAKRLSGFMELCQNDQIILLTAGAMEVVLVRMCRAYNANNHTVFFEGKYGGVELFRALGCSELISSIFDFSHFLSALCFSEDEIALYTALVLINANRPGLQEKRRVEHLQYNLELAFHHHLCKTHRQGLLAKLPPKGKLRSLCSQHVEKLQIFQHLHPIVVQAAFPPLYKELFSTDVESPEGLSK
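Schneider cells (Drosophila), stable Gal4 DBD–ROR gamma + UAS-luc; 1 hr cmpd preincubation; Cu2+ induction 700 uM final; 20 hr ambient; luminescence.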
VP16 counter: counter-screen for ROR gamma inhibitors: Gal4-VP16 reporter. Drosophila S2 Gal4-VP16 UAS-luciferase, luminescence, 20 h. Potency, µM (series often up to 53.6 µM), for the others: top-dose activity, negative = inhibition, most hits filed as inhibitors. 310,000 compounds, 3.5% hits. AID 2546;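 further: Gal4-VP16 expression switched on by copper sulfate through the metallothionein promoter; potency means the concentration at half of the fitted maximal effect; on the % scale 0 is the no-effect control and ±100 the full control effect; nearly all actives have a fitted effect of over 50% in size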
p53 reactivation: mutant p53 re-activation in reporter cells; H1299 p53-A138V BP100-luciferase reporter, luminescence, 24 h; Potency, µM (series often up to 92.2 µM), without a hit: at the top dose activity change, positive = activation, usual class: activators; 320,000 compounds, 0.063% hits; AID 504706; further: potency means the concentration at half of the fitted maximal effect; % of control where 0% means no effect; nearly all actives have a fitted effect of over 45% in size
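H1299 (p53-null), stable ts p53-A138V + BP100-Luc; 1000 cells/well, Opti-MEM/10% FBS; cpd 4 pt, 1:5; 24 h, 37 deg C, 5% CO2; detection reagent 10 min RT; luminescence.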
BRCA1 expr act: increases BRCA1 expression | MCF7-BRCA1-FFLuc reporter, luminescence, 48 h; response scale: scaled: vehicle 0%, 10 µM genistein 100% | 380,000 compounds, 1.1% hits | Potency, µM (doses to about 46.1 µM), for the others: at the top dose activation, usual class: activators; further: potency means the concentration at half of the fitted maximal effect; nearly all actives have a fitted effect of over 80% in size
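MCF7-BRCA1-FFLuc, 2000 cells/well; 2 h attach, 37 °C/5% CO2; compound 48 h; luciferase substrate 15 min; luminescence end-point. Norm. to genistein 10 microM max activation and DMSO; concentration-response curves fitted.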
Giardia kill: kills Giardia lamblia. Giardia lamblia trophozoite viability. activity change, % at 7.66 µM, hits read low. 340,000 compounds, 0.15% hits. AID 540267; in the data active means activity change below about -80%; inconclusive means between about -30% and that limit;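 further: parasites exposed to compound for two days anaerobically before the ATP read; on the % scale 0 is the no-effect control and ±100 the full control effect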
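ATP-content bioluminescence gauges trophozoite survival. Cells (100/well) receive compound and incubate anaerobically for 48 hrs at 37 deg C; detection reagent follows for 15-30 min at room temperature.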
ELG1 DNA repair: ELG1-dependent DNA repair inhibition | HEK293T ELG1-luciferase reporter, luminescence, 16 h; DNA damage induced by 5-fluorouridine | Potency, µM (doses to about 46.1 µM), inactives show at the highest dose activity change, negative = inhibition, usual class: inhibitors | 330,000 compounds, 2.3% hits | AID 504467; further: potency means the concentration at half of the fitted maximal effect; on the % scale 0 is the no-effect control and ±100 the full control effect; nearly all actives have a fitted effect of over 55% in size
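DMSO vehicle served as the neutral condition. Each well held 2,000 cells given 5-fluorouridine plus compound; after 16 hr at 37 °C/5% CO2, ONE-Glo was added and luciferase measured 30 min later.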
Numbers without * were called inactive; [ ] = another dose, or the depositor's remark. Only some compounds are listed: those with a hit (about 7.6% of all), similar ones and a draw of the others. Unless noted, the call rests on the fitted dose curve; in most records, active means well fitted curve in the direction sought with a large enough effect; inconclusive means small, poorly fitted or top-dose-only effect, or another doubt; inactive means no such curve, though single readings can be large; an effect the other way counts as inactive or inconclusive.

O=C(COc1ccccc1)NC(=S)Nc1ccc(Br)cn1 was read as RORg inh 12.6µM*, VP16 counter inconclusive, p53 reactivation -3.7%, BRCA1 expr act -4.8%, Giardia kill -18.0 and ELG1 DNA repair 4.0%.
C(#Cc1ccccc1)C[N+]1(CC#Cc2ccccc2)CCCCC1 was read as RORg inh 30.4%, VP16 counter 6.3%, p53 reactivation -6.5%, BRCA1 expr act -64.6%, Giardia kill -8.5 and ELG1 DNA repair inconclusive.
`Cc1ccccc1-c1cc2c(nn1)-c1ccccc1C2=O` gave RORg inh 10µM*, VP16 counter 8.91µM*, p53 reactivation 28.8%, BRCA1 expr act -26.6%, Giardia kill -18.2 and ELG1 DNA repair inconclusive.
Cn1nnc(NC(=O)c2ccc(C(C)(C)C)cc2)n1 was read as RORg inh inconclusive, VP16 counter -18.3%, p53 reactivation inconclusive, BRCA1 expr act 18.9%, Giardia kill inconclusive and ELG1 DNA repair inconclusive.
Cc1ccc(C23CC4CC(CC(NC(=O)N5CCN(C)CC5)(C4)C2)C3)cc1 was read as RORg inh 12.6µM*, VP16 counter -23.3%, p53 reactivation -4.2%, BRCA1 expr act -29.0%, Giardia kill -13.3 and ELG1 DNA repair 4.1%.
For CCc1ccc(C(=O)/C=C/c2ccc([N+](=O)[O-])o2)cc1 the results were RORg inh inconclusive, VP16 counter 8.91µM*, p53 reactivation -14.8%, BRCA1 expr act -13.2%, Giardia kill inconclusive and ELG1 DNA repair inconclusive.
`CC(=O)OC1CC2C(C)(C)C(=O)C=C[C@]2(C)C2CC[C@@]3(C)C(c4ccoc4)OC(=O)C4O[C@@]43[C@]12C` (some centres not stated) gave RORg inh -36.1% and VP16 counter 7.7%.
For N#CCOC(=O)/C=C/c1ccc2c(c1)OCO2 the results were RORg inh -2.5%, VP16 counter -21.8%, p53 reactivation 5.6%, BRCA1 expr act -6.7%, Giardia kill -3.1 and ELG1 DNA repair 9.1%.
COc1ccccc1CC(=O)NNC(=O)CN(C)S(=O)(=O)c1ccc(Cl)cc1 was read as p53 reactivation -3.8%, BRCA1 expr act -5.0%, Giardia kill -1.4 and ELG1 DNA repair -3.6%.
S=c1ccss1 was read as RORg inh 12.6µM* and VP16 counter inconclusive.
`COC(=O)c1sccc1NC(=O)c1ccc(C)s1` gave RORg inh inconclusive, VP16 counter 21.8%, p53 reactivation 11.7%, BRCA1 expr act -51.8%, Giardia kill -7.1 and ELG1 DNA repair 12.5%.
`CC(NC(=S)NCCc1ccccc1)C(c1cccs1)N1CCN(Cc2ccccc2)CC1` (configuration not stated) gave RORg inh 5.01µM*, VP16 counter inconclusive, p53 reactivation 17.0%, BRCA1 expr act -35.4%, Giardia kill -14.1 and ELG1 DNA repair inconclusive.
Cc1nc(-c2ccc(NC(=O)c3ccc(Br)o3)cc2)cs1 was read as RORg inh -0.5%, VP16 counter -14.8%, p53 reactivation 19.9%, BRCA1 expr act 11.2µM*, Giardia kill -28.3 and ELG1 DNA repair inconclusive.
Screening O=C(N/N=C/c1ccc2nccnc2c1)c1ccncc1 returned RORg inh 25.8%, VP16 counter -3.0%, p53 reactivation 5.0%, BRCA1 expr act 11.4%, Giardia kill 17.1 and ELG1 DNA repair -0.6%.
Screening CCc1nnc(N/N=C/c2ccc(O)c(OC)c2)n1N returned RORg inh 15.8µM*, VP16 counter 12.6µM*, BRCA1 expr act -49.4%, Giardia kill 4.6 and ELG1 DNA repair -7.4%.
Screening CC(C)C(NC(=O)c1ccc(Br)cc1)C(=O)NC1=NCCS1 (configuration not stated) returned RORg inh -2.2%, VP16 counter 7.2%, p53 reactivation 11.6%, BRCA1 expr act -16.9%, Giardia kill -0.3 and ELG1 DNA repair inconclusive.
Screening Clc1ccc(N2CCN(Cc3cc4ccccn4n3)CC2)cc1 returned RORg inh -29.3% and VP16 counter -2.7%.
`COc1ccc(C(=O)O)cc1S(=O)(=O)Nc1cc(C(F)(F)F)ccc1N1CCCCC1` gave BRCA1 expr act 1.1%.
For COC(=O)C1(C(F)(F)F)C2C=CC(C2)N1S(=O)(=O)c1ccc(C)cc1 (configuration not stated) the results were RORg inh -17.6%, VP16 counter -9.3%, p53 reactivation 4.6%, BRCA1 expr act -10.7%, Giardia kill 2.1 and ELG1 DNA repair -0.8%.
C=CCc1cccc(/C=N/NC(=O)C(=O)Nc2ccc(C)cc2)c1O was read as RORg inh 2.24µM*, VP16 counter 11.2µM*, p53 reactivation 1.6%, BRCA1 expr act 22.5%, Giardia kill 17.1 and ELG1 DNA repair -9.4%.
For Oc1ccc(-c2n[nH]c(=S)n2-c2ccc3c(c2)OCCO3)c(O)c1 the results were RORg inh inconclusive, VP16 counter 10.8%, p53 reactivation -8.4%, BRCA1 expr act -57.5%, Giardia kill -7.5 and ELG1 DNA repair 3.66µM*.
COc1cc2[nH]c3c(N4CCN(c5ccccn5)CC4)ncnc3c2cc1OC was read as RORg inh inconclusive, VP16 counter 17.8µM*, p53 reactivation -11.4%, BRCA1 expr act -48.6%, Giardia kill 12.9 and ELG1 DNA repair inconclusive.
`CCOc1ccc(NC(=O)c2cnccn2)cc1` gave RORg inh inconclusive, VP16 counter inconclusive, p53 reactivation inconclusive, BRCA1 expr act 2.5%, Giardia kill inconclusive and ELG1 DNA repair inconclusive.
C=CCNc1oc(C2CCCC2)nc1C#N was read as p53 reactivation 24.1%, BRCA1 expr act -1.7%, Giardia kill 0.5 and ELG1 DNA repair 29.9%.
`CCOC(=O)/C(=C/C=C1\Sc2cc(OCC)c(OCC)cc2N1CC)C(C)=O` gave RORg inh 15.9%, VP16 counter 1.1%, p53 reactivation -3.3%, BRCA1 expr act -1.6%, Giardia kill -8.9 and ELG1 DNA repair inconclusive.
